Laboratory results: PubChem BioAssay (NCI)
About 83,000 compounds went through this panel and 20% of them were active in at least one assay; those are over-represented in the sample as a whole.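 Compound tested at a single concentration for 48 hours in 96-well plates; a percent growth value below 10 was scored as active.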 Active and inactive are the calls of the source.

Columns and labels:
Assay in all cases: NCI-60 one-dose screen, 48 h (100 = growth as untreated, 0 = no growth, -100 = all killed)
[1] = system: HT29 colon; conditions: 10 µM unless noted
[2] = system: SNB-75 CNS; conditions: 10 µM unless noted
[3] = system: SNB-19 CNS; conditions: 10 µM unless noted
[4] = system: U251 CNS; conditions: 10 µM unless noted
[5] = system: PC-3 prostate; conditions: 10 µM unless noted
[6] = system: UACC-62 melanoma; conditions: 10 µM unless noted
[7] = system: LOX IMVI melanoma; conditions: 10 µM unless noted
[8] = system: SK-MEL-28 melanoma; conditions: 10 µM
[9] = system: SK-MEL-2 melanoma; conditions: 10 µM unless noted
[10] = system: SK-MEL-5 melanoma; conditions: 10 µM unless noted

Measured: growth

O=C(Nc1ccc(I)cc1F)c1cc(F)ccc1O
active: [2] -20.7% | [4] -16.8% | [5] 3.39% | [6] -21.9% | [7] 0.316% | [8] -5.23% | [9] -35.8%
inactive: [1] 25.6% | [3] 16.8%

CN1CCN(Cc2ccc(NC(=O)c3[nH]ncc3Nc3cc(OC4CCCC4)ncn3)cc2)CC1
inactive: [1] 14.3% | [2] 61.7% | [3] 59.8% | [4] 41.1% | [10] 14.5% | [6] 29.2% | [7] 17.9% | [8] 53.1% | [9] 49.4%

O=S1(=O)CCN(Cc2ccccc2)CC1
inactive: [1] 103% | [2] 111% | [3] 92% | [4] 104% | [10] 96.5% | [6] 106% | [7] 98.3% | [8] 102% | [9] 119%

O=C(COc1cc(O)c2c(=O)cc(-c3ccccc3)oc2c1)Nc1ccccc1C(F)(F)F
active: [2] -4.06% | [4] 4.09%
inactive: [1] 70.6% | [3] 45.2% | [5] 64.6% | [6] 77.5% | [7] 52% | [8] 79.1% | [9] 92%

O=C(CCc1nnc2sc(Cc3ccccc3Cl)nn12)c1nc2ncccc2[nH]1
inactive: [1] 104% | [2] 67.7% | [3] 93.3% | [4] 104% | [5] 85.6% | [6] 83.2% | [7] 88% | [8] 96.2% | [9] 97.9%

O=c1oc2ccc(Br)cc2c(=O)n1-c1ccc(I)cc1F
inactive: [1] 40.1% | [3] 18.4%
active: [2] -20.8% | [4] 0.947% | [5] -0.134% | [6] -19.7% | [7] 6% | [8] -2% | [9] -32.6%

O=C(Nc1ccc(Br)cc1F)c1cc(F)ccc1O
active: [2] -16.8% | [4] 3.38% | [5] 2.45% | [6] -16.4% | [7] 9.8% | [8] 6.8% | [9] -29.2%
inactive: [1] 18% | [3] 19.3%

O=C(Nc1ccc(Br)cc1F)c1cc(Cl)ccc1O
inactive: [1] 15.6% | [3] 14%
active: [2] -34.7% | [4] -0.181% | [5] -5.33% | [6] -24.9% | [7] 1.68% | [8] -6.77% | [9] -25.8%

CCOc1ccc(-c2nonc2NC(=O)c2cccc(C)c2)cc1OCC
inactive: [1] 28.3% | [2] 89.2% | [3] 90.7% | [4] 75% | [10] 35.2% | [6] 78.4% | [8] 89.5% | [9] 88.6%

O=C(CSc1ncccc1C(=O)O)Nc1ccc(Oc2ccccc2)cc1
inactive: [1] 115% | [2] 88.3% | [3] 106% | [5] 99.8% | [6] 116% | [7] 92.1% | [8] 105% | [9] 106%

COC(=O)C1=Nc2ccc(F)cc2/C1=C/c1sc(=S)[nH]c1O
active: [1] 8.16% | [4] 8.56% | [10] -41%
inactive: [2] 11.6% | [3] 30.4% | [6] 53.6% | [7] 13% | [8] 59.4% | [9] 39.5%

Cc1ccc2cccc(Oc3ccc(Nc4ncnc5onc(-c6ccccc6)c45)cc3)c2n1
inactive: [1] 57.2% | [2] 78.1% | [3] 92.3% | [4] 70% | [10] 46.3% | [6] 63.8% | [7] 56.5% | [8] 80.1% | [9] 94%

COc1ccc(-c2nc(N3CCN(C(=O)C4CCCCC4)CC3)c3c4c(sc3n2)CCCC4)cc1
inactive: [3] 69.8% | [10] 36.5% | [6] 44.1% | [9] 24.7%
active: [1] -49.9% | [2] -66.3% | [4] -78.6% | [7] 5.28% | [8] -24.2%

CC(=S)NC(=O)C(=O)/C=C1/NC(=O)C(=O)S1
inactive: [1] 110% | [2] 95.5% | [3] 106% | [4] 111% | [10] 104% | [6] 99.9% | [7] 99.7% | [8] 106% | [9] 103%

C[n+]1c2ccccc2nc2ccc(NCCO)cc21
inactive: [2] 98.8% | [3] 78.3% | [4] 80.5% | [10] 98% | [6] 84.1% | [7] 90.6% | [8] 110% | [9] 102%
active: [1] 8.37%

COc1ccc(CCN2C(=O)/C(=C/c3ccc(C4Oc5ccccc5C5CC(c6cccc(OC)c6)=NN54)cc3)SC2=S)cc1 (stereo not drawn)
inactive: [1] 104% | [2] 90.5% | [3] 99.1% | [4] 101% | [10] 99% | [6] 102% | [7] 96.4% | [8] 101% | [9] 99.8%

CCOC(=O)c1c(Cl)c2c(n1Cc1ccccc1)-c1oncc1CCC2
inactive: [1] 25.8% | [2] 69.1% | [3] 83.2% | [4] 64.5% | [10] 53.1% | [6] 49.2% | [7] 66.7% | [8] 44.7% | [9] 52.7%

O=C1OC(c2ccccc2)(c2ccccc2)c2ccsc21
inactive: [1] 102% | [2] 103% | [3] 102% | [4] 102% | [10] 102% | [6] 94.1% | [7] 103% | [8] 112% | [9] 94%

CCOc1cccc(/C=N\Nc2nc(=O)cc(C(=O)OC)s2)c1O
inactive: [1] 76.1% | [2] 77.8% | [3] 75.9% | [4] 57.6% | [10] 79.8% | [6] 63% | [7] 61.7% | [8] 87.2% | [9] 99.6%

CCOC(=O)c1ccc(N=Cc2sc(=O)[nH]c2O)cc1
inactive: [1] 104% | [2] 84.9% | [3] 91.9% | [4] 97.3% | [10] 99.8% | [6] 91.2% | [7] 93.6% | [8] 105% | [9] 94.5%

CSc1nc2c(c(=O)[nH]1)N=C1c3ccccc3C(=O)C1C(c1ccccc1)N2 (stereo not drawn)
active: [1] 5.89%
inactive: [2] 34.3% | [3] 39.8% | [4] 37.5% | [10] 16.1% | [6] 37.8% | [7] 51.9% | [8] 54% | [9] 59%

Cc1ccc(OCCCCCCNCCO)c(C)c1
active: [4] 3.86% | [10] -58.3% | [6] -42% | [7] -1.77% | [9] 2.48%
inactive: [1] 22.4% | [2] 31.1% | [3] 14.5% | [8] 15.5%

CCCC(c1nnnn1C1CCCCC1)N1CCN(C(=O)c2ccco2)CC1 (stereo not drawn)
inactive: [1] 27.2% | [2] 76.7% | [3] 84.5% | [4] 50.2% | [10] 47.1% | [6] 55.7% | [8] 65.6% | [9] 65.1%

COC(=O)/C(CCC=C(C)C)=C1\[C@@H](OC(C)=O)C[C@@]2(C)[C@H]1C[C@@H](O)[C@H]1[C@@]3(C)CC[C@H](NCCCNCCCCNCCCN)[C@@H](C)[C@@H]3CC[C@@]12C
inactive: [1] 31.1% | [2] 93.4% | [3] 61.8% | [4] 71.5% | [10] 12.6% | [6] 31.9% | [7] 52.9% | [8] 19.9% | [9] 98.1%

Clc1ccc(-c2nnc(COc3ccc(C4=NNC(c5ccco5)C4)cc3)o2)cc1 (stereo not drawn)
inactive: [1] 101% | [2] 84.9% | [3] 92.5% | [5] 80.8% | [6] 76.3% | [7] 84.8% | [8] 101% | [9] 106%

CCOc1ccc(Nc2ccnc3cc(Cl)ccc23)cc1
active: [1] 1.61% | [2] 1.25% | [4] 4.87% | [10] -12.5% | [7] -22.3% | [9] -40.5%
inactive: [3] 16% | [6] 21.9% | [8] 31.1%

O=[N+]([O-])c1cc2c(ccc3occc32)o1
active: [10] -77% | [7] -36.3% | [8] -63.5% | [9] -46%
inactive: [1] 11.8% | [2] 31.7% | [3] 49.4% | [4] 48.7% | [6] 20.5%

COc1ccc(C2=NN(/C=C3\SC(=O)NC3=Nc3ccc(F)cc3)C(c3ccc(F)cc3)C2)cc1 (stereo not drawn)
inactive: [1] 98.8% | [2] 96.5% | [3] 95.1% | [4] 94.1% | [10] 92% | [6] 95.4% | [7] 97.6% | [8] 103% | [9] 102%
